# Screening results as filed in PubChem.
# Shown are actives, neighbours in structure and some others; about 3.5% of the full set was active somewhere.
# mHTT-CaM PPI inh: disrupts binding of mutant huntingtin to calmodulin; P42858; AlphaScreen His-mHTT/GST-CaM binding, luminescence; inhibition, % at 15 µM; 190,000 compounds, 3.6% hits; AID 1671202;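 note: 0% = both proteins with DMSO and 100% = one protein alone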
# Pf apPOL inh: Pf-apPOL DNA polymerase inhibition; Recombinant Pf-apPOL, molecular beacon fluorescence, 1.5 h; inhibition, % at 10 µM; 210,000 compounds, 0.25% hits
# * marks the source's active call; other numbers are inactive results; . = no result shown; + = active, no number. Cut-off read from the data, not from the text of the source: active = inhibition above about 50%; inactive = the rest.
SMILES,mHTT-CaM PPI inh,Pf apPOL inh
O=C(Nc1ccc(S(=O)(=O)Nc2cccc(Cl)c2Cl)cc1)c1ccc([N+](=O)[O-])cc1,62*,-7
Cc1cc(C)c(-c2[nH]ncc2-c2nc3ccccc3s2)c(O)c1,86*,-10
O=C(Nc1nc2c(Cl)cccc2s1)c1cc(=O)c2ccccc2o1,-1,50*
O=C(O)C1(c2ccc([N+](=O)[O-])cc2)CCCC1,94*,-2
CSc1ccc(N2CC(c3nnc(NC(=O)c4cccc(C)c4)o3)CC2=O)cc1 (stereo not drawn),3,-4
CCOC(=O)ON1C(=O)c2ccccc2N2COc3ccccc3C12 (stereo not drawn),100*,.
COc1ccc(NC(=O)c2cccc(N3CCNC(c4ccccc4)C3)n2)c(OC)c1 (stereo not drawn),70*,-8
COCCNC(=O)C1CCN(Cc2cc3ccccc3n2Cc2cccc(Cl)c2)CC1,91*,0
COc1cc(-c2csc(C)n2)ccc1O,-4,0
CCCn1ccc2sc(C)c(C(=O)N3CCN(c4ccccc4)CC3)c2c1=O,35,2
O=C1NC(=Nc2ccc(F)cc2)S/C1=C/c1cccs1,12,1
CC1(C)CC2(CC(C)(C)N1)OC(=O)N(CCN1C(=O)OC3(CC(C)(C)NC(C)(C)C3)C1(C)O)C2(C)O (stereo not drawn),-4,.
N#Cc1c(C(F)(F)F)cc(-c2cccs2)[nH]c1=O,-12,1
CCN(CC)C(=O)c1cc2c(s1)CCC(C(=O)NC1CC1)C2 (stereo not drawn),0,-3
Cn1cc2c3c(cccc31)CN(C(=O)c1cccc(Cl)c1)CC2,73*,-8
CC(C)CCN1COc2ccc3c4c(oc3c2C1)C(=O)c1ccccc1C4=O,74*,12
O=C(O)C(NS(=O)(=O)c1ccc(Br)s1)c1ccccc1 (stereo not drawn),-4,-8
O=C(O)CN1C(=O)C(=O)c2ccccc21,3,2
CCCn1cc2c3c(cccc31)CN(C(=O)NCCCOC)CC2,19,-2
COc1ccc(-c2cc3nc4c(c(=O)n3[nH]2)CN(C(=O)c2n[nH]c3ccccc23)CC4)cc1,28,17
CC(C)CC(=O)N1CCc2c(c(C(=O)NCc3ccc(Cl)cc3)nn2C)C1,66*,3
C=CC(C)N1C(=O)S/C(=C\c2ccc(N3CCOCC3)o2)C1=O (stereo not drawn),9,11
CC(O)(CNC(=O)C(=O)NCc1ccccc1Cl)c1ccccc1 (stereo not drawn),-15,-4
Oc1ccc(/C=N/Nc2nccnc2Cl)c(O)c1,+,.
CCOc1ccccc1NC(=O)c1c(NCc2cccn2C)sc2c1CCC2,21,-15
SMILES,mHTT-CaM PPI inh,Pf apPOL inh
CCc1cccc(C)c1N(C(=O)CSc1nc2ccccc2[nH]1)C(C)COC (stereo not drawn),52*,-6
COc1cccc(-c2csc(CN3CCN(S(=O)(=O)c4cccs4)CC3)n2)c1,-11,-6
COc1cccc(C2=NOC(C(=O)NCc3ccccc3)C2)c1OC (stereo not drawn),-9,2
Cc1ccc(COC[C@H](CC(C)C)N2CCN(C(=O)c3cccc(C(F)(F)F)c3)CCC2=O)cc1,91*,-2
CC(C)C(=O)NCCc1csc(C2CCCN(C(=O)c3cccs3)C2)n1 (stereo not drawn),-2,8
O=c1/c(=C/c2ccccc2)sc2n1CN(c1cccc(Br)c1)CN=2,-13,-4
COc1cc(C=Nc2ccc(Nc3ccccc3)cc2)cc(OC)c1OC,76*,-2
O=C(NCc1ccccc1)C1CCN(c2cc(N3CCOCC3)ncn2)CC1,-1,-4
CC(C)c1ccc(S(=O)(=O)N=C2C=CC(=O)C=C2)cc1,86*,1
OC(COCC1CC2CCC1C2)CN1CCc2ccccc2C1 (stereo not drawn),-2,0
COc1ccc(C2CCN(C(=O)COc3ccc(Cl)cc3Cl)C2)cc1 (stereo not drawn),-7,-12
O=C1OC2(CCCCC2)OC(=O)C1=CNc1cc([N+](=O)[O-])ccc1F,0,-3
Cc1scc2nc(C(=O)NCc3ccc(F)cc3)nc(N3CCCC3)c12,81*,-19
CCOc1ccc(C(Nc2ccccn2)c2ccc3ccc(C)nc3c2O)cc1OC (stereo not drawn),49,1
O=C(CCn1ccc(=O)[nH]c1=O)N1CCC(COCc2ccccc2)CC1,-4,3
Cc1c(Cl)cccc1NC(=O)COc1ccc2c(c1)OCO2,11,-7
CCC(=O)N1N=C(c2ccccc2)CC1c1cc2cc3c(cc2nc1Cl)OCCO3 (stereo not drawn),0,5
O=C(c1ccoc1)N1CCCC(c2n[nH]c(=O)n2-c2ccccc2)C1 (stereo not drawn),-3,-3
Cc1cc(N2CCN(C)CC2)nc2ccc(NC(=O)c3cc(-c4ccco4)nc4ccccc34)cc12,57*,5
COc1ccccc1OCCOc1ccc([N+](=O)[O-])cc1/C=C1/C(=O)N(c2ccccc2)N=C1C,4,11
COc1cc(C2Oc3ccccc3C=C2[N+](=O)[O-])ccc1OCc1ccccc1 (stereo not drawn),37,-3
